From PubChem BioAssay (EPA / NIEHS)
Results filed as inconclusive are left out. Calls of active or inactive are those of the source. Rule for the calls, unless noted: active = hit-call score of the fitted dose curve at least 0.9, where 1 is the maximum; inactive = score below 0.9.

Key:
[1] = target: Myc proto-oncogene protein (Homo sapiens) (UniProt P01106); experiment: ATG_Myc_CIS: Attagene CIS-FACTORIAL HepG2 Assay for human Myelocytomatosis (Myc) Proto-Oncogene Transcription Factor (AID 2282990); conditions: HepG2, Attagene cis-reporter transcription factor activity; actives raise or lower the signal
Summary of the method: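 HepG2, transient MRTU transfection (cis promoters, endogenous TFs); 24 h dosing; TriZol RNA → oligo(dT) RT → PCR → 6-FAM primer extension → HpaI cut → CE. Bidirectional fit vs DMSO.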

[2] = ATG_NF_kB_CIS: Attagene CIS-FACTORIAL HepG2 Assay for human Nuclear Factor Kappa B (NF-kB) (AID 2282991); conditions: HepG2 Attagene cis-factorial NF-kB reporter mRNA; actives raise or lower the signal
Summary of the method: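 HepG2, transient multi-reporter transfection, cis promoter elements (endogenous TFs). 24 h exposure. Total RNA → RT → PCR → 6-FAM label → HpaI → CE. Gain/loss vs DMSO.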

[3] = ATG_NRF2_ARE_CIS: Attagene CIS-FACTORIAL HepG2 Assay for human Nuclear Factor Erythroid 2 Related Factor 2 (NFR2) response to Antioxidant Response Elements (ARE) (AID 2282992); conditions: HepG2 Attagene ARE/NRF2 reporter, transcription factor activity; actives raise or lower the signal;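 for AC50: reporter mRNA level measured by RT-PCR and capillary electrophoresis fluorescence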
Summary of the method: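 HepG2 cells transiently transfected with multiplexed cis-element reporter constructs, 24 h after chemical dosing; reporter mRNA quantified by RT-PCR, fluorescent primer extension, HpaI digestion and capillary electrophoresis. Bidirectional fit relative to DMSO.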

[4] = ATG_Oct_MLP_CIS: Attagene CIS-FACTORIAL HepG2 Assay for human Octamer-Binding Transcription Factor (Oct) (AID 2282993); conditions: HepG2 Attagene cis-factorial Oct reporter, mRNA; actives raise or lower the signal
Summary of the method: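 Using HepG2 cells bearing transfected cis-reporter constructs, mRNA induction was read after 24 h by fluorescent RT-PCR and capillary electrophoresis, with DMSO defining baseline for gain- or loss-of-signal fits.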

[5] = target: Cellular tumor antigen p53 (Homo sapiens) (UniProt P04637); experiment: ATG_p53_CIS: Attagene CIS-FACTORIAL HepG2 Assay for human p53 Transcription Factor (AID 2282994); conditions: HepG2 p53 cis-element reporter, Attagene mRNA; actives raise or lower the signal
Summary of the method: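 HepG2 cells transiently transfected with cis-regulated multiple reporter transcription units, dosed 24 h. Reporter mRNA measured by RT-PCR, 6-FAM primer extension, HpaI digestion and capillary electrophoresis; bidirectional fit relative to DMSO.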

[6] = BSK_3C_TissueFactor: BioMAP Diversity Plus: 3C Assay for Tissue Factor Biomarker Activity (AID 2282997); conditions: BioMAP 3C HUVEC, tissue factor biomarker readout; actives raise or lower the signal
Summary of the method: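 Primary human umbilical vein endothelial cells in the 3C system were exposed to test chemical for 24 h, then Tissue Factor measured by ELISA. Activity was fitted bidirectionally against DMSO as negative control and baseline.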

[7] = BSK_3C_uPAR: BioMAP Diversity Plus: 3C Assay for Urokinase-type plasminogen activator receptor (uPAR) Biomarker Activity (AID 2282998); conditions: BioMAP 3C HUVEC, uPAR biomarker ELISA; actives raise or lower the signal
Summary of the method: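 In this endothelial cell-based assay, human umbilical vein primary cells were treated with chemicals and harvested at 24 h. uPAR was quantified using ELISA, with gains or losses fitted relative to DMSO controls.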

[8] = BSK_3C_VCAM1: BioMAP Diversity Plus: 3C Assay for Vascular cell adhesion molecule 1 (VCAM1) Biomarker Activity (AID 2282999); conditions: BioMAP 3C HUVEC, VCAM1 ELISA, cytokine-stimulated; actives raise or lower the signal
Summary of the method: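 Endothelial cells from human umbilical vein are treated with test chemical. At 24 h, VCAM-1 is measured by ELISA, and responses in either direction are fitted relative to DMSO.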

[9] = BSK_4H_Eotaxin3: BioMAP Diversity Plus: 4H Assay for Eotaxin 3 Biomarker Activity (AID 2283000); conditions: primary human endothelial cells (HUVEC); actives raise or lower the signal;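 note: CCL26 protein level quantified by ELISA in parallel with SRB cytotoxicity check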
Summary of the method: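 HUVEC, 24 h post-dose, ELISA for Eotaxin-3/CCL26. Gain or loss of signal fitted bidirectionally vs DMSO baseline.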

[10] = target: human Peroxisome Proliferator-activated Receptor delta (PPARd), PPARD (gene 5467) (UniProt Q03181); experiment: ATG_PPARd_TRANS: Attagene TRANS-FACTORIAL HepG2 Assay for human Peroxisome Proliferator-activated Receptor delta (PPARd) (AID 2283002; active = hit-call score of the fitted dose curve at least 0.9, where 1 is the maximum)
Summary of the method: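 Transient HepG2 transfection (multiple GAL4-UAS RTUs, chimeric receptor-Gal4); 24 h dosing; total RNA → oligo(dT) RT → PCR → 6-FAM primer extension → HpaI cut → CE. Positive direction vs DMSO.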

[11] = read-out: Intercellular Adhesion Molecule 1 (ICAM1), ICAM1 (gene 3383); experiment: BSK_3C_ICAM1: BioMAP Diversity Plus: 3C Assay for Intercellular Adhesion Molecule 1 (ICAM1) Biomarker Activity (AID 2283003); conditions: primary human endothelial cells (HUVEC); actives raise or lower the signal
Summary of the method: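 HUVEC primary cells stimulated under 3C conditions; ICAM1 measured by ELISA 24 h after compound dosing. Curves fitted bidirectionally against the DMSO baseline. Overt cytotoxicity checked by SRB staining of parallel cultures.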

[12] = BSK_3C_Proliferation: Cell Proliferation Assessment in the BioMAP Diversity Plus: 3C Assay (AID 2283006); conditions: primary human endothelial cells (HUVEC);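 for AC50: potency may reflect either rise or fall in cell number versus DMSO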
Summary of the method: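 Subconfluent HUVEC (3C system) cultured with chemical; relative cell number read at 48 h by sulforhodamine B total-protein staining (0.1% SRB after 10% TCA fixation, 560 nm). Bidirectional fit relative to DMSO.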

[13] = target: Nuclear receptor subfamily 1 group I member 2 (Homo sapiens) (UniProt O75469); experiment: ATG_PXR_TRANS: Attagene TRANS-FACTORIAL HepG2 Assay for human Pregnane X Receptor (PXR) (AID 2283008; active = hit-call score of the fitted dose curve at least 0.9, where 1 is the maximum)
Summary of the method: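 HepG2 cells transiently transfected with GAL4-UAS reporter units and PXR-Gal4 chimera, exposed 24 h. Reporter mRNA quantified by RT-PCR, fluorescent labelling, HpaI digestion and capillary electrophoresis; gain of signal vs DMSO.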

[14] = target: Retinoic acid receptor RXR-alpha (Homo sapiens) (UniProt P19793); experiment: ATG_RXRa_TRANS: Attagene TRANS-FACTORIAL HepG2 Assay for human Retinoid X Receptor alpha (RXRa) (AID 2283012; active = hit-call score of the fitted dose curve at least 0.9, where 1 is the maximum)
Summary of the method: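 HepG2 cells transiently transfected with GAL4-UAS reporter units and chimeric RXRa-Gal4 protein, treated 24 h. Reporter mRNA measured by RT-PCR, fluorescent labelling, HpaI digestion and capillary electrophoresis. Induction fitted against DMSO.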

[15] = target: human RAR-related Orphan Receptor beta (RORb), RORB (gene 6096) (UniProt Q92753); experiment: ATG_RORb_TRANS: Attagene TRANS-FACTORIAL HepG2 Assay for human RAR-related Orphan Receptor beta (RORb) (AID 2283010; active = hit-call score of the fitted dose curve at least 0.9, where 1 is the maximum)
Summary of the method: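 HepG2 cells transiently transfected with GAL4-UAS reporter units expressing chimeric NR-Gal4 protein; reporter mRNA measured 24 h after dosing by RT-PCR, 6-FAM labelling and capillary electrophoresis. Gain-of-signal fitted relative to DMSO baseline.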

[16] = target: human Peroxisome Proliferator-activated Receptor alpha (PPARa), PPARA (gene 5465) (UniProt Q07869); experiment: ATG_PPARa_TRANS: Attagene TRANS-FACTORIAL HepG2 Assay for human Peroxisome Proliferator-activated Receptor alpha (PPARa) (AID 2283001; active = hit-call score of the fitted dose curve at least 0.9, where 1 is the maximum)
Summary of the method: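 Read-out is fluorescence of reporter cDNA fragments resolved by capillary electrophoresis after RT-PCR. Human HepG2 liver cells carried transfected PPARa-Gal4 chimera and GAL4-UAS reporter units, treated 24 h; activity scored as increase over DMSO.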

[17] = target: Peroxisome proliferator-activated receptor gamma (Homo sapiens) (UniProt P37231); experiment: ATG_PPARg_TRANS: Attagene TRANS-FACTORIAL HepG2 Assay for human Peroxisome Proliferator-activated Receptor-gamma (PPARg) (AID 2283007; active = hit-call score of the fitted dose curve at least 0.9, where 1 is the maximum)
Summary of the method: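 Multiplexed reporter transcription units in HepG2, 24 h dosing, reporter transcripts quantified by fluorescent RT-PCR and capillary electrophoresis. Increase over DMSO scored.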

[18] = target: human Retinoic Acid Receptor beta (RARb), RARB (gene 5915) (UniProt P10826); experiment: ATG_RARb_TRANS: Attagene TRANS-FACTORIAL HepG2 Assay for human Retinoic Acid Receptor beta (AID 2283004; active = hit-call score of the fitted dose curve at least 0.9, where 1 is the maximum)
Summary of the method: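 HepG2 cells transiently transfected with multiplexed GAL4-UAS reporter units expressing chimeric NR–Gal4 fusions; 24 h compound exposure. Reporter mRNA quantified by RT-PCR, 6-FAM labelling, HpaI digestion and capillary electrophoresis; gain-of-signal fitted against DMSO baseline.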

[19] = target: human Retinoic Acid Receptor gamma (RARg), RARG (gene 5916) (UniProt P13631); experiment: ATG_RARg_TRANS: Attagene TRANS-FACTORIAL HepG2 Assay for human Retinoic Acid Receptor gamma (RARg) (AID 2283009; active = hit-call score of the fitted dose curve at least 0.9, where 1 is the maximum)
Summary of the method: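 HepG2 transiently transfected with GAL4-UAS reporter units and chimeric NR-Gal4 constructs; 24 h compound exposure. Reporter mRNA quantified by RT-PCR, FAM labeling, HpaI digestion and capillary electrophoresis; gain-of-signal versus DMSO.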

Measured: AC50

human Peroxisome Proliferator-activated Receptor delta (PPARd), PPARD (gene 5467), sequence (Q03181 whole entry, looked up, the tested form may be a part): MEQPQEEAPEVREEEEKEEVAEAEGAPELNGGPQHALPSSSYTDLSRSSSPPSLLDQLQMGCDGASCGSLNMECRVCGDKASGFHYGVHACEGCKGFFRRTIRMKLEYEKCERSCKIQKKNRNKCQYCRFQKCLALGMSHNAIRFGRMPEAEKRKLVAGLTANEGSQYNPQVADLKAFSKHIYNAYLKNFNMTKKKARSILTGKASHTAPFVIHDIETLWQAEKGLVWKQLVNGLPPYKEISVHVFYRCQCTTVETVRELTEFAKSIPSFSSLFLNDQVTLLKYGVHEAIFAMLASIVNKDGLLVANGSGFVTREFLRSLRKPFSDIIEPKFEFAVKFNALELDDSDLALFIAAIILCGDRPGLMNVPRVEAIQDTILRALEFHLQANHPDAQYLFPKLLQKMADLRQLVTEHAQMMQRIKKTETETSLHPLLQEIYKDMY
Nuclear receptor subfamily 1 group I member 2 (Homo sapiens), sequence (O75469 whole entry, looked up, the tested form may be a part): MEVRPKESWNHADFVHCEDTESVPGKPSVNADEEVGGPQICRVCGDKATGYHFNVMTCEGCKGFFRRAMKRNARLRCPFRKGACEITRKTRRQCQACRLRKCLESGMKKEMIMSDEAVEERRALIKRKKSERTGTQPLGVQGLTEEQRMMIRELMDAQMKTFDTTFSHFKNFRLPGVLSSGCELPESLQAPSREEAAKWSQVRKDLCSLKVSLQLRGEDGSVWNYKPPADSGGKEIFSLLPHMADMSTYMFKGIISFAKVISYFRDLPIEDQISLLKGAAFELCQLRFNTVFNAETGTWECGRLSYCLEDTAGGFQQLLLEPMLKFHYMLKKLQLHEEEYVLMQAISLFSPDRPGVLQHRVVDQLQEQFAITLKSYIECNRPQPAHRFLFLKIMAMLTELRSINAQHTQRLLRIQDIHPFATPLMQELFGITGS
human Peroxisome Proliferator-activated Receptor alpha (PPARa), PPARA (gene 5465), sequence (Q07869 whole entry, looked up, the tested form may be a part): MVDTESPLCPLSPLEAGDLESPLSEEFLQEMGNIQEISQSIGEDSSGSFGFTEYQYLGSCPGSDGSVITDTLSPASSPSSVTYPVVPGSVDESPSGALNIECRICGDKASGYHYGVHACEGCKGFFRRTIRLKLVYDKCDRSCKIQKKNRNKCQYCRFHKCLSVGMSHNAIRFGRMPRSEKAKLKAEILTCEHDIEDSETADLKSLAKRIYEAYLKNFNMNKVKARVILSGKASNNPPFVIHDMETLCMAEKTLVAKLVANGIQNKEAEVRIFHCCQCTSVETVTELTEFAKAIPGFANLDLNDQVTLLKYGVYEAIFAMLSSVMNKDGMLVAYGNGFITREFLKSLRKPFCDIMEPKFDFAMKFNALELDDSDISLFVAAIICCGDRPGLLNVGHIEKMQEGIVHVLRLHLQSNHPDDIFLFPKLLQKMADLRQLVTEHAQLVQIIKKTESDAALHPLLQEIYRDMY
Retinoic acid receptor RXR-alpha (Homo sapiens), sequence (P19793 whole entry, looked up, the tested form may be a part): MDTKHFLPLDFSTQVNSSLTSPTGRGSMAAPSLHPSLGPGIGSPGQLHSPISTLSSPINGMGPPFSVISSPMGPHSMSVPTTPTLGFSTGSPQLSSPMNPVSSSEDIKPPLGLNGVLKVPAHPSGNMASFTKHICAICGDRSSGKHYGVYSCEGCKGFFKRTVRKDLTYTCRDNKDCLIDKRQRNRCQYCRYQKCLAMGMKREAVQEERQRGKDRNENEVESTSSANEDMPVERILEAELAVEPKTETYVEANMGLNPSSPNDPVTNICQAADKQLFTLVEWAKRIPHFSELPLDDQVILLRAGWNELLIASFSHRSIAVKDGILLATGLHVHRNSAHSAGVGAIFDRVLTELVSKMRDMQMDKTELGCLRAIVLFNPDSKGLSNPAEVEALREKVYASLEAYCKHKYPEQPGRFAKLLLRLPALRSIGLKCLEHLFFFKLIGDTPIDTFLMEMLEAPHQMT
Myc proto-oncogene protein (Homo sapiens), sequence (P01106 whole entry, looked up): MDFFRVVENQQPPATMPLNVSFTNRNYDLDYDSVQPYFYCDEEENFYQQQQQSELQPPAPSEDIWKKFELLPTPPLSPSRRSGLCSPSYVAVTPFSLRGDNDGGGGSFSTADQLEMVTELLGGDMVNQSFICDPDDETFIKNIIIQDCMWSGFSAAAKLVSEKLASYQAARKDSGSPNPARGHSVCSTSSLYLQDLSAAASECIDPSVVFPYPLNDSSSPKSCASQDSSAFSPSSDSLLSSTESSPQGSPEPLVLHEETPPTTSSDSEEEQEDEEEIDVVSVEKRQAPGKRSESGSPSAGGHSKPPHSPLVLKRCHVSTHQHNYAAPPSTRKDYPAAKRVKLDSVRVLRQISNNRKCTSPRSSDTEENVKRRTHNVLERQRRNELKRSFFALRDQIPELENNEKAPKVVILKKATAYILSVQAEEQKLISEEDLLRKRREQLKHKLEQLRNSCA
Peroxisome proliferator-activated receptor gamma (Homo sapiens), sequence (P37231 whole entry, looked up): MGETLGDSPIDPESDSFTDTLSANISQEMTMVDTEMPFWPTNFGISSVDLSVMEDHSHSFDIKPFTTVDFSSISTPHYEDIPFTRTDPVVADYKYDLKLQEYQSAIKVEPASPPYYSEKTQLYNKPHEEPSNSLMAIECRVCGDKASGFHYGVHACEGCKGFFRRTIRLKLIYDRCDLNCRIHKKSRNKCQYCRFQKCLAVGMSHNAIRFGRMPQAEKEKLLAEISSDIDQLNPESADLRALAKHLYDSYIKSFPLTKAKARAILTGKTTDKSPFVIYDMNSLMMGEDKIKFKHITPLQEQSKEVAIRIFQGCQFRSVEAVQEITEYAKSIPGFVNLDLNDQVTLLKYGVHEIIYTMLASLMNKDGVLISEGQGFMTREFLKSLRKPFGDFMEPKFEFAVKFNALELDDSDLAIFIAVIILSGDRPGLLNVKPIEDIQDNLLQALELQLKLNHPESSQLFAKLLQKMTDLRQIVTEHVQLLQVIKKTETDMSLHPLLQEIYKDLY
Cellular tumor antigen p53 (Homo sapiens), sequence (P04637 whole entry, looked up): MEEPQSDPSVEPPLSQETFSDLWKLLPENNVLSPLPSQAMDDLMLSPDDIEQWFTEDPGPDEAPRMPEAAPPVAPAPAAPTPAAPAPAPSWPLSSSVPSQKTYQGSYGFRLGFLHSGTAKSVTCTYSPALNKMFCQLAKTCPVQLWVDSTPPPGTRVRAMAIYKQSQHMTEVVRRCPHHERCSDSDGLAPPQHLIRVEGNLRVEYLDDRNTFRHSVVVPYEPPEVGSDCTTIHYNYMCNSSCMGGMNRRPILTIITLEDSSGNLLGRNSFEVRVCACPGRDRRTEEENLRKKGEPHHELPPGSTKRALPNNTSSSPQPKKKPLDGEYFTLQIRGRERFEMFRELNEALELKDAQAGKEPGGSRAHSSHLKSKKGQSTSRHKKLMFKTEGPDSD
human RAR-related Orphan Receptor beta (RORb), RORB (gene 6096), sequence (Q92753 whole entry, looked up, the tested form may be a part): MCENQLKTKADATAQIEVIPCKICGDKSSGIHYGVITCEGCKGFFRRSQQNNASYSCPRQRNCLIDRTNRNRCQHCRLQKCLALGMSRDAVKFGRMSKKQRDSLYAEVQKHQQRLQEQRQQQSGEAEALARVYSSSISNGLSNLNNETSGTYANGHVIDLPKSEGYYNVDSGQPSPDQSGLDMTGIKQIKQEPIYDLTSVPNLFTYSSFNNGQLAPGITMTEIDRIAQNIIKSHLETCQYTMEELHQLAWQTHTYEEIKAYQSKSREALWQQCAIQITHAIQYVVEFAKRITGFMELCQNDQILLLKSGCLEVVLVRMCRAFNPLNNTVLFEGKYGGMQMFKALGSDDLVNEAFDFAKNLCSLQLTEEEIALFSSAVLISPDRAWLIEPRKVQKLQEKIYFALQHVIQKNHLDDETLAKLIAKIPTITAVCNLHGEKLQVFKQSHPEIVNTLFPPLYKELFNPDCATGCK
human Retinoic Acid Receptor beta (RARb), RARB (gene 5915), sequence (P10826 whole entry, looked up, the tested form may be a part): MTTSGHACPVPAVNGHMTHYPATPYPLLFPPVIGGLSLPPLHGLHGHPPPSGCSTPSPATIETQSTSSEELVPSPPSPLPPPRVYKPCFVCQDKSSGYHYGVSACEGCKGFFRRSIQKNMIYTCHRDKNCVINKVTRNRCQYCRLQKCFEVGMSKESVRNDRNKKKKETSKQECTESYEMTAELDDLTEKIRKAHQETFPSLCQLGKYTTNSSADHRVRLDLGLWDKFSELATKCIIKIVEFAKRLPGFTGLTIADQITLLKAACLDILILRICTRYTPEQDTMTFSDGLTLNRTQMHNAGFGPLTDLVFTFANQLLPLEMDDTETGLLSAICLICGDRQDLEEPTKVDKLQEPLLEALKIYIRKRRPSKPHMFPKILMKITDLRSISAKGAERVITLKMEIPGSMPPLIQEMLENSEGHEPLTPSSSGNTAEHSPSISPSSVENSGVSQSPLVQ
human Retinoic Acid Receptor gamma (RARg), RARG (gene 5916), sequence (P13631 whole entry, looked up, the tested form may be a part): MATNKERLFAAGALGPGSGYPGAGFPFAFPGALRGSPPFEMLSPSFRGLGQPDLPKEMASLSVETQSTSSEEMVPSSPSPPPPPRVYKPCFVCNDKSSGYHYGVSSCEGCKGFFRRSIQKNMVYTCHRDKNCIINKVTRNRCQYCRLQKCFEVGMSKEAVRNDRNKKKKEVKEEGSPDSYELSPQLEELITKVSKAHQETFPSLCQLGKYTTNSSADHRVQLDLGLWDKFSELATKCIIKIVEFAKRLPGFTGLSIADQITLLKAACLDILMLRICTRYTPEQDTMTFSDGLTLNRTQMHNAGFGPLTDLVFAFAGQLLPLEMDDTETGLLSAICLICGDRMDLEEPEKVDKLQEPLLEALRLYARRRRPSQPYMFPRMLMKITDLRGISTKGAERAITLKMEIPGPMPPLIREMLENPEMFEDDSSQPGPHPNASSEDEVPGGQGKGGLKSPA

CCC(C)N(C)C(=O)c1cc2ccccc2c(-c2ccccc2Cl)n1 (stereo not given)
inactive: [1] | [2] | [6] | [7] | [8] | [9] | [10] | [11] | [13] | [14]
active: [3] 16.8 µM | [4] 37 µM | [5] 27.3 µM | [12] 8.77 µM

Cc1cn([C@H]2C=C[C@@H](CO)O2)c(=O)[nH]c1=O
inactive: [1] | [3] | [4] | [6] | [7] | [8] | [9] | [11] | [12]

CC(C)NCC(O)c1ccc(O)c(O)c1 (stereo not given)
inactive: [1] | [4] | [6] | [7] | [8] | [9] | [10] | [11]

CC(=O)S[C@H](C(=O)N[C@H]1Cc2ccccc2[C@H]2CCC[C@@H](C(=O)O)N2C1=O)C(C)C
inactive: [2] | [3] | [4] | [6] | [7] | [8] | [9] | [11] | [12] | [13]

O=C(NS(=O)(=O)/C=C/c1cccs1)c1ccc(F)cc1Br
active: [3] 44.7 µM | [13] 11.4 µM
inactive: [1] | [4] | [6] | [7] | [8] | [9] | [11] | [15] | [14]

Cc1ccc(C(C)(C)C)c(O)c1
inactive: [9] | [14]
active: [2] 164 µM | [3] 65.3 µM | [4] 144 µM | [5] 182 µM | [6] 27.6 µM | [7] 32.6 µM | [8] 34.6 µM | [11] 31.1 µM | [13] 47.2 µM

O=C1c2c(O)cccc2Cc2cccc(O)c21
active: [6] 5.39 µM | [12] 15 µM
inactive: [1] | [3] | [4] | [7] | [8] | [16] | [11] | [15]

CN(C)C(=O)NC1(c2ccccc2)CCN(CC[C@@]2(c3ccc(F)c(F)c3)CN(C(=O)c3ccccc3)CCO2)CC1
active: [3] 40.8 µM | [4] 100 µM | [13] 1.13 µM
inactive: [1] | [6] | [7] | [8] | [9] | [10] | [11] | [17] | [14]

CC(N)=O
inactive: [1] | [3] | [4] | [6] | [7] | [8] | [9] | [16] | [11] | [17] | [14]

O=C1NC(=O)C(c2ccccc2)(c2ccccc2)N1
inactive: [1] | [3] | [4] | [6] | [7] | [8] | [9] | [11] | [13] | [14]

CC(C)(O)c1ccc(CNC(=O)c2cccnc2Oc2ccc(F)cc2)cc1
inactive: [1] | [4] | [6] | [7] | [8] | [16] | [10] | [11] | [18] | [12] | [19] | [14]
active: [3] 40.7 µM | [13] 2.33 µM
